# According to PubChem BioAssay (NCI):
# About 79,000 compounds went through this panel and 15% of them were active in at least one assay; those are over-represented in the sample as a whole. Unmarked numbers belong to inactive results. Active and inactive are the calls of the source. Cut-off read from the data, not from the text of the source: active = growth inhibition above about 70%; inactive = the rest.
# Key:
# [1] = NCI Yeast Anticancer Drug Screen. Data for the rad50 strain (AID 155);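 note: 0% = growth of vehicle-only cultures of the same strain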; settings: S. cerevisiae rad50 strain growth inhibition, active compounds read high
# Summary of the method: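 Readout: growth inhibition relative to vehicle-treated cultures. Compound exposure was carried out in a genetically defined yeast strain deficient in DNA damage repair.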
# [2] = NCI Yeast Anticancer Drug Screen. Data for the mec2-1 strain (AID 157); settings: S. cerevisiae mec2-1 strain, active compounds read high
# Summary of the method: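 Cells of the genetically defined mec2-1 yeast strain are incubated with test compound. Inhibition of growth is calculated against vehicle-treated controls.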
# [3] = NCI Yeast Anticancer Drug Screen. Data for the sgs1 mgt1 strain (AID 161);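 note: 0% = growth of cultures given vehicle only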; settings: S. cerevisiae sgs1 mgt1 strain, active compounds read high
# Summary of the method: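 Read-out: growth inhibition vs vehicle controls. Cells: mutant yeast strain deficient in DNA damage repair.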
# [4] = NCI Yeast Anticancer Drug Screen. Data for the cln2 rad14 strain (AID 165);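 note: 0% = growth equal to vehicle treated cultures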; settings: S. cerevisiae cln2 rad14 strain, active compounds read high
# Summary of the method: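 The screen exposed genetically defined yeast (cln2 rad14) to test compounds and scored growth inhibition relative to vehicle-treated controls.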
# [5] = NCI Yeast Anticancer Drug Screen. Data for the bub3 strain (AID 167); settings: S. cerevisiae bub3 mutant strain, active compounds read high
# Summary of the method: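 Readout: yeast growth inhibition, expressed relative to vehicle-only wells. The test organism is a mutant strain from a panel with lesions in DNA repair or checkpoint genes.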
# [6] = NCI Yeast Anticancer Drug Screen. Data for the mlh1 rad18 strain (AID 175); settings: S. cerevisiae mlh1 rad18 strain growth inhibition, active compounds read high
# Summary of the method: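 Compound-treated yeast growth, normalised to vehicle controls. Strain bears defined DNA repair mutations.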
# [7] = at 5.0 µM (retest, dose inferred, filed as 0.5)
# [8] = at 50.0 µM (retest, dose inferred, filed as 5.0)
SMILES,"growth inhibition [1, 7]","growth inhibition [1, 8]",growth inhibition ([1]; at 50.0 µM),"growth inhibition [2, 7]","growth inhibition [2, 8]",growth inhibition ([2]; at 50.0 µM),"growth inhibition [3, 7]","growth inhibition [3, 8]",growth inhibition ([3]; at 50.0 µM),"growth inhibition [4, 7]","growth inhibition [4, 8]",growth inhibition ([4]; at 50.0 µM),"growth inhibition [5, 7]","growth inhibition [5, 8]",growth inhibition ([5]; at 50.0 µM),"growth inhibition [6, 7]","growth inhibition [6, 8]",growth inhibition ([6]; at 50.0 µM)
COC(=O)c1ccc(CSc2ccc(OC)cc2)cc1,16%,84% (active),88.5% (active),-14%,75% (active),83.2% (active),8%,92% (active),88.3% (active),2%,83% (active),80.9% (active),1%,80% (active),85.2% (active),-21%,91% (active),85.3% (active)
O=[N+]([O-])c1ccc(C(Cl)Cc2ccc(Cl)cc2)cc1 (configuration not stated),10%,66%,90.2% (active),7%,64%,82.5% (active),22%,91% (active),93.7% (active),-8%,61%,62.6%,20%,82% (active),94.3% (active),-18%,71% (active),89.1% (active)
Cc1cc(Br)c(P(=O)(O)O)cc1[N+](=O)[O-],-3%,-10%,74.1% (active),-7%,-3%,42.7%,-3%,-14%,72% (active),0%,-5%,-2.55%,3%,6%,4.4%,3%,-4%,64%
O=c1c2[nH]c3cccc(Cl)c3c2cnn1-c1ccc(F)cc1,4%,47%,96.7% (active),2%,74% (active),97.2% (active),9%,35%,96.6% (active),2%,85% (active),94.5% (active),2%,53%,98% (active),-2%,79% (active),97% (active)
CC(=O)N(/C=C\c1sc2ccccc2[n+]1C)c1ccccc1,38%,96% (active),90.5% (active),27%,98% (active),87.5% (active),61%,89% (active),84% (active),33%,65%,89.8% (active),27%,98% (active),91.3% (active),54%,97% (active),90.6% (active)
CCOC(=O)c1c[nH]cc1-c1cn(S(=O)(=O)c2ccccc2)cc1C,38%,12%,29.2%,34%,14%,18.2%,69%,21%,49.6%,38%,15%,43.5%,89% (active),38%,44%,82% (active),28%,49%
O=C1c2ccccc2C(=O)c2c(/C=C\N3CCCCC3)ccnc21,40%,86% (active),87.7% (active),27%,60%,92.4% (active),40%,99% (active),92.6% (active),38%,95% (active),90.7% (active),48%,98% (active),92.3% (active),37%,84% (active),90.6% (active)
CN1C/C(=C\c2ccc(Cl)cc2)C(=O)/C(=C/c2ccc(Cl)cc2)C1,78% (active),98% (active),87.2% (active),73% (active),99% (active),88.5% (active),79% (active),99% (active),91% (active),78% (active),97% (active),88% (active),84% (active),97% (active),87.8% (active),83% (active),98% (active),85.2% (active)
Oc1cc2c(cc1C(c1ccc(Cl)cc1)N1CCOCC1)OCO2 (configuration not stated),1%,98% (active),99% (active),-1%,99% (active),99.2% (active),7%,99% (active),99% (active),-8%,83% (active),96.5% (active),-7%,98% (active),98.9% (active),0%,99% (active),98.8% (active)
c1ccc(CC[n+]2csc3ccccc32)cc1,-2%,73% (active),57%,0%,84% (active),50.5%,-2%,81% (active),36.3%,-8%,35%,31.8%,0%,90% (active),63.8%,-2%,83% (active),54.6%
CCCCCCC[n+]1ccc(C(=O)c2ccccc2)cc1,99% (active),99% (active),99.4% (active),100% (active),99% (active),94.3% (active),100% (active),100% (active),99.5% (active),99% (active),100% (active),80.2% (active),99% (active),99% (active),99.3% (active),99% (active),99% (active),99.5% (active)
C=C(C)/C([O-])=N/[N+](C)(C)CC(O)CCCCCCCCCCCC (configuration not stated),34%,98% (active),91.7% (active),32%,99% (active),91.5% (active),60%,99% (active),92.2% (active),57%,99% (active),90.3% (active),67%,99% (active),91.5% (active),31%,98% (active),90.2% (active)
C/C(=C\c1ccccc1Cl)c1ccccn1,2%,67%,86.2% (active),2%,49%,89.6% (active),6%,71% (active),80.7% (active),-7%,7%,-44.5%,33%,98% (active),96.8% (active),10%,27%,83% (active)
CN(C)N=Nc1ccc(NC(N)=O)cc1,33%,78% (active),43.8%,16%,43%,65.3%,38%,45%,12.6%,38%,51%,23.3%,42%,50%,67.7%,25%,58%,81.2% (active)
CCOC(=O)C1=C(C)NC(C)=C(C(=O)OCC)C1c1ccc([N+](=O)[O-])s1,61%,98% (active),91.3% (active),35%,98% (active),93.2% (active),49%,95% (active),93.2% (active),29%,77% (active),91.7% (active),40%,83% (active),93.2% (active),65%,98% (active),91.6% (active)
BrCN(CBr)c1ccc2c(c1)Cc1cc(Br)ccc1-2,4%,-4%,70.4% (active),-3%,-4%,28.4%,1%,1%,64.8%,7%,11%,-1.35%,1%,-2%,25.8%,3%,-7%,74.3% (active)
Cc1nc(Nc2ccccc2)sc1C(=O)NNc1ccc([N+](=O)[O-])cc1[N+](=O)[O-],19%,19%,12.6%,7%,7%,40.2%,-6%,-6%,60.8%,14%,14%,28.4%,15%,15%,43%,20%,20%,66.2%
Cn1cc(CCC(=O)C2C=CC=CC2=NC(=O)CCCl)c2ccccc21 (configuration not stated),11%,7%,-3.6%,7%,-6%,12.8%,-1%,-20%,-4%,14%,14%,14.3%,11%,7%,8.95%,-2%,1%,-17.1%
CCCCCCCCCCCC(C)N (configuration not stated),15%,83% (active),99% (active),4%,78% (active),99.5% (active),4%,91% (active),98.7% (active),12%,25%,98% (active),11%,86% (active),99.2% (active),2%,74% (active),98.1% (active)
